In the library only some 10% were active in any assay of this set; here they are far more common.
KinaseGlo FLuc – Counterscreen for Luciferase (Kinase-Glo TM) Inhibition; 200,000 tested, 0.28% active; Luciferin 4-monooxygenase (Photuris pensylvanica), Q27757; Potency, µM (titrated, usually from 38.3 µM), for inactives: at the top dose activity change, negative = inhibition, hits mostly inhibitors; Kinase-Glo luciferase, ATP luminescence, 8 min; active = well fitted inhibition curve with a large enough effect; inconclusive = small, poorly fitted or top-dose-only effect; note: potency is the fitted concentration of half-maximal effect; nearly all actives have a fitted effect of over 60% in size
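Kinase-Glo luciferase light output from ATP and luciferin was measured with 10 uM ATP, within the enzyme's linear range. Buffer: 50 mM imidazole pH 7.2, 50 mM KCl, 7 mM MgCl2, 0.01% Tween 20, 0.05% BSA; luminescence read after 8 min at ambient temperature.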
ALDH1A1 block – qHTS Assay for Inhibitors of Aldehyde Dehydrogenase 1 (ALDH1A1); Aldehyde dehydrogenase 1A1 (Homo sapiens), P00352; Purified ALDH1A1, NADH fluorescence, propionaldehyde substrate; Potency, µM (series often up to 75.3 µM), inactives show at the top dose activity, negative = inhibition, most hits filed as inhibitors; 220,000 tested, 7.3% active;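 note: potency is the fitted concentration of half-maximal effect; plate controls were no enzyme wells and a reference inhibitor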
Target sequence (P00352 whole entry, looked up): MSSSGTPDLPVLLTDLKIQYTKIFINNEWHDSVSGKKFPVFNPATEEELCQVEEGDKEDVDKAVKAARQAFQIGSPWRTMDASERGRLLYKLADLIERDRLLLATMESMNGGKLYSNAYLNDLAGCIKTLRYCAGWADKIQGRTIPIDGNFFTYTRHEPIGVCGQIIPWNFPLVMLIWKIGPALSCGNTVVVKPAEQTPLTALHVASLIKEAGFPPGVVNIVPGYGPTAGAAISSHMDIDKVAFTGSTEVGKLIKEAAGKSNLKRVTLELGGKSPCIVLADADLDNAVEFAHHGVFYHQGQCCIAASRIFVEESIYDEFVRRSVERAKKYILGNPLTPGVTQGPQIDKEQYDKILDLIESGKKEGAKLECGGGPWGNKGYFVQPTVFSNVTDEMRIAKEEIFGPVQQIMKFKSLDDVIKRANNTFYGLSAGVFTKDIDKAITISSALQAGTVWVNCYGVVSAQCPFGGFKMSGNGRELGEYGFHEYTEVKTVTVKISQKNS
Lamin A splicing – qHTS Assay for Modulators of Lamin A Splicing. HeLa LMNA splicing GFP/RFP minigene ratio, 48 h. Potency, µM (doses to about 46.1 µM), inactives show top-dose ratio change, negative = inhibition, usual class: inhibitors. 200,000 tested, 0.01% active. AID 1487, 2009; active = well fitted inhibition curve with a large enough effect in the signal ratio, with a control signal flat, not every such curve was filed as active; inconclusive = small, poorly fitted or top-dose-only effect, or effect the other way, or a change in a side signal; the % refers to the signal ratio; note: potency is the fitted concentration of half-maximal effect
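Read-out is the ratio of GFP to DsRed2 object intensity, acquired by 488 nm laser-scanning cytometry on HeLa lamin A-EGFP minigene reporter cells. Compound incubation 48 hrs at 37 °C in Opti-MEM with 2% FBS; DMSO 0.5% final.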
HPGD block – qHTS Assay for Inhibitors of HPGD (15-Hydroxyprostaglandin Dehydrogenase) | 15-hydroxyprostaglandin dehydrogenase [NAD(+)] (Homo sapiens), P15428 | purified HPGD, NADH fluorescence kinetic, PGE2 substrate | Potency, µM, without a hit: at the top dose activity change, negative = inhibition, most hits filed as inhibitors | 150,000 tested, 4.3% active | AID 894, 2007; note: potency is the fitted concentration of half-maximal effect
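20 nM HPGD preincubated 15 min at room temperature with compound in 50 mM Tris-HCl pH 8, 0.01% Tween 20. Started with 1 mM NAD+ and 30 uM prostaglandin E2; NADH fluorescence (360/450 nm) read 5 times over 30-s intervals, last minus first.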
PNC assembly inh – High Content Assay for Compounds that inhibit the Assembly of the Perinucleolar Compartment; PC3M PTB-GFP, PNC prevalence imaging, 16 h; active compounds read low; activity change (PNC), negative = inhibition, % at 10 µM; 140,000 tested, 3.1% active; AID 2417, 2010;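 active = readout at or below -70, meaning at least 70% loss of cells showing the perinucleolar compartment, a nuclear body marking cancer cells; inconclusive = readout between -30 and a set limit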;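 note: plate controls were DMSO wells for no effect and camptothecin positive control wells for full effect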
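Compounds are pinned in duplicate onto adhered PC3M cells stably expressing GFP-tagged PTB and incubated 16 h at 37 C. Cells are then fixed, nuclei stained with Hoechst, and PNC-positive cells counted.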
Numbers without * were called inactive; u = inconclusive; x = no result given; [ ] = another dose, or the depositor's remark. Unless noted, calls come from the whole dose curve; as a rule, active = well fitted inhibition curve with a large enough effect (not every such curve was filed as active); inconclusive = small, poorly fitted or top-dose-only effect, or another doubt; inactive = no such curve, though single readings can be large or run the other way. Unless noted, % is set by controls: 0 for no effect and ±100 for the full control effect.

SMILES	KinaseGlo FLuc	ALDH1A1 block	Lamin A splicing	HPGD block	PNC assembly inh
COc1ccccc1-c1nnc(SCC(=O)Nc2c(Cl)cccc2Cl)o1	-6%	22µM*	u	-4%	-27
NC(=O)COC(=O)c1ccccc1SCC(=O)NC1CCCCCC1	3%	28µM*	-1%[9.22 µM]	x	x
COc1ccc(OC)c(-c2ccccc2/C=N/NS(=O)(=O)c2ccc(C)cc2)c1	x	15%[13.5 µM]	x	x	x
CC1C(=O)N(C)C(=O)c2nc[nH]c21 (stereo not given)	-3%	-3%	-13%	-8%	x
CCOC(=O)/C=C/C(=O)OCC(=O)Nc1ccc(Cl)cn1	-1%	u	6%	-14%	10
O=[N+]([O-])c1ccc(/C=C2\CCC(C3=CCCC3)=C2N2CCOCC2)cc1	-3%	14µM*	u	-14%	66
COc1ccc2c(c1OC)C(=O)OC2Nc1nc(-c2ccc(-c3ccccc3)cc2)cs1 (stereo not given)	0%	u	-13%	u	-123*
COc1ccc(C(=O)NC(=S)NCc2ccc(-c3nc4ccccc4o3)cc2)cc1OC	-1%	5µM*	15%	-21%	-25
COc1ccc(N=Nc2cnc(C)nc2-c2ccccc2)cc1	0%	-13%	u	-24%	-85*
COc1ccccc1C1CC(c2cccs2)=Nc2ccccc2S1 (stereo not given)	17%	-3%	-15%	-4%	13
CC(C)C(NC(=O)C(Cc1ccc(O)cc1)NC(=O)C(NC(=O)C(F)(F)F)C(C)C)C(=O)O (stereo not given)	1%	2%	-4%	-13%	x
CC1CCc2onc(C(=O)N3CCN(c4cccc(Cl)c4)CC3)c2C1 (stereo not given)	x	x	-22%[46 µM]	x	x
N#CCCN/N=C(/Cc1nc2ccccc2[nH]1)c1cccc(Cl)c1	-3%	u	0%	-23%	-16
CCOc1ccccc1NC(=O)Cn1cnc2onc(-c3ccc(F)cc3)c2c1=O	x	x	17%[46 µM]	x	x
CCOC(=O)c1c(NC(=O)/C=C/C(=O)O)sc(C)c1-c1ccc(F)cc1	x	14µM*	x	x	x
ICCc1ccccc1	x	3.5µM*	x	10µM*	x
CCNc1nc(N)nc(Oc2ccc(OCCOc3ccccc3)nn2)n1	5%	2%	-8%	25µM*	12
CCOc1cc2c(cc1/C=C1/NC(=O)N(CC(=O)OC)C1=O)OCO2	3%	11µM*	x	x	x
O=C(CCSc1ccccc1)NCC1CCCO1 (stereo not given)	-3%	-2%	-8%	16µM*	u
COc1ccc(NC(=O)N2CCN(c3ccc([N+](=O)[O-])cc3)CC2)cc1OC	2%	8.9µM*	x	x	x
O=C(Cc1ccc(F)cc1)N/N=C/c1ccccn1	1%	-3%	2%	-9%	-113*
O=C(NC1CCCC1)O[C@@H]1C(=O)c2cc(Br)ccc2O[C@H]1c1ccc2c(c1)OCO2	-2%	-6%	x	-6%	x
CCN1CCC(N(Cc2ccc3c(c2)OCO3)C(=O)Nc2cc(F)ccc2F)CC1	x	x	-9%[46 µM]	x	x
O=C(NCc1cccc(CNC(=O)c2ccco2)c1)c1ccco1	-8%	u	-10%	14µM*	u
CC(C)(C)C(=O)Cn1c(=N)n(Cc2ccccc2)c2ccccc21	0%	-7%	u	-1%	-119*
SMILES	KinaseGlo FLuc	ALDH1A1 block	Lamin A splicing	HPGD block	PNC assembly inh
Cc1ccc(C(=O)CC2(O)C(=O)N(CCc3ccccc3)c3ccc(Br)cc32)o1 (stereo not given)	2%	u	-6%	-14%	41
O=C(CSCCSCC(=O)c1ccco1)c1ccco1	-3%	22µM*	10%	u	u
O=C1NCN(c2ccccc2)C12CCN(c1nnnn1-c1ccccc1)CC2	1%	22µM*	-10%	-6%	u
O=C(O)C1CCCCN1S(=O)(=O)c1ccc(Cl)s1 (stereo not given)	11%	16µM*	2%	-10%	-15
Cc1ccc(NC(=O)c2cc(S(=O)(=O)N(C)C3CCCCC3)ccc2F)cc1C	x	x	0%[46 µM]	x	x
C=C(C)CSc1nc(N)c(C#N)c(-c2ccc(C)cc2)c1C#N	-4%	10µM*	2%	14µM*	2
COc1cccc(-c2cc(C(=O)NC3CCCC3)no2)c1	3%	u	-10%	16µM*	-2
Cc1cc(C)nc(/N=C(/NC(=O)Nc2ccc(Cl)c(Cl)c2)Nc2cccc(Cl)c2)n1	1%	9%	-11%	-4%	-113*
COc1ccc(S(=O)(=O)CCC(=O)NCCc2ccc(C)cc2)cc1	-2%	25µM*	-4%	-11%	24
COC(=O)c1sc(N)c(C(=O)OC)c1COC(=O)c1c(C)noc1C	8%	-11%	u	18µM*	-21
CC(=O)c1ccccc1NC(=O)Cn1c(=O)cnc2ccccc21	2%	1.8µM*	u	-14%	u
COc1ccc(N2CCC(CNC(=O)Nc3cccc(OC)c3)C2)cc1 (stereo not given)	-3%	u	-9%	-8%	25
COc1ccc(C=O)cc1COc1ccc(F)cc1F	-1%	8.9µM*	-9%	32µM*	16
CCCCn1cc(S(=O)(=O)c2ccc(OC)cc2)c(=O)c2cc(F)c(N3CCCC3)cc21	x	x	15%[46 µM]	x	x
CCOC(=O)N1CCC(NC(=O)C2CCN(C(=O)N3CC(C)Oc4ccc(C)cc43)CC2)CC1 (stereo not given)	-2%	7.9µM*	-1%	-11%	u
Cc1ccc(CNC(=O)c2ccc3c(=O)n(CC4CCCO4)c(=S)[nH]c3c2)cc1 (stereo not given)	2%	u	5%	-9%	12
COc1ccc(C(=O)N2CCC[C@@]3(CCN(c4ccccn4)C3)C2)cc1	-3%	2%	x	-17%	x
CC1=CC(c2ccccc2)n2nc(N3C(=O)CCC3=O)nc2N1 (stereo not given)	0%	u	-6%	u	-94*
CC(C)NC(=O)N1CCCC2(CCN(C(=O)c3cc(C(F)(F)F)cc(C(F)(F)F)c3)CC2)C1	-2%	11%	x	-22%	x
COc1ccc(C/C(N)=N/OC(=O)c2cccs2)cc1	1%	-1%	u	x	x
Cc1onc(-c2ccc(Br)cc2)c1C(=O)Nc1ccc(Br)cc1F	x	x	6%[46 µM]	x	x
COc1cc(SC)ccc1C(=O)NCCOc1ccc(C)c(C)c1	-3%	-7%	u	-5%	u
Cc1ccc[n+](CC(=O)Nc2nc3ccccc3s2)c1	0%	14µM*	x	x	x
O=C(c1ccncc1)N1CCC[C@@]2(CCN(c3cccc(-c4ccccc4)c3)C2)C1	1%	u	x	-13%	x
